HEK293 viab: cell viability loss counter-screen; HEK-293-SNCA-luc viability, GF-AFC fluorescence, 24 h; Potency, µM (doses to about 57.1 µM), inactives show top-dose activity change, negative = cytotoxicity, hits mostly cytotoxic; 150,000 compounds, 0.12% hits; AID 1671193;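 further: potency means the concentration at half of the fitted maximal effect; 0% = DMSO-treated cells and -100% = medium-only wells without cells; nearly all actives have a fitted effect of over 30% in size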
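HEK-293-SNCA-luc cells (1500/well) plated 24 h, then exposed 24 h to a dilution series; GF-AFC added 30 min at 37C, fluorescence 405/540 nm; normalised to medium-only and DMSO wells, Hill fit.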
SNCA expr inhib: inhibitors of alpha-synuclein (SNCA) gene expression; Potency, µM (doses to about 57.2 µM), for inactives: at the top dose activity change, negative = inhibition, actives largely listed as inhibitors; AID 1671194; HEK-293 SNCA-luciferase knock-in, luminescence, 24 h; 140,000 compounds, 0.17% hits;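 further: potency means the concentration at half of the fitted maximal effect; plate controls were DMSO cells for no effect and cell-free wells for full effect; nearly all actives have a fitted effect of over 45% in size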
KDM5B inhibitor: inhibitors of human KDM5B histone demethylase | Q9UGL1 | KDM5B demethylase, FDH-coupled NADH fluorescence (FDH is formaldehyde dehydrogenase) | Potency, µM (titrated, usually from 57.7 µM), most hits filed as inhibitors | 220,000 compounds, 2.6% hits; further: potency means the concentration at half of the fitted maximal effect; 0% is about no effect; nearly all actives have a fitted effect of over 70% in size
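qHTS format, multiple compound concentrations. Buffer 50 mM HEPES pH 7.5/0.01% Tween-20; 200 nM KDM5BΔAP final; 10 min compound preincubation; substrate-mix levels 12.5 µM peptide, 25 µM α-KG, 0.25 mM NAD⁺; 30 min RT; ΔRFU.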
IP6K1 inh: blocks human inositol hexakisphosphate kinase 1 | AID 1645851 | Q92551 | activity change, % (series mostly up to about 58 µM) | IP6K1 kinase, ADP-Glo luminescence, 2 h; stronger effect = lower value | 140,000 compounds, 0.81% hits; in the data active means activity change below about -25%; further: on the % scale 0 is the no-effect control and ±100 the full control effect
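ADP-Glo luminescence measures ADP made by human IP6K1 during a 2 h RT reaction with ATP/IP6 (mix at 1.3 mM/130 uM); top library doses 57.5 and 19.1 uM final.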
IP6K1 inh cnf: human IP6K1 inhibition, confirmatory; shares compounds with IP6K1 inh; Potency, µM (highest dose often 49 µM), without a hit: at the top dose activity change, negative = inhibition, hits mostly inhibitors; recombinant IP6K1 kinase, ADP-Glo luminescence, 2 h; 1,200 compounds, 13% hits; further: potency means the concentration at half of the fitted maximal effect; on the % scale 0 is the no-effect control and ±100 the full control effect; nearly all actives have a fitted effect of over 65% in size
* hit, by the source's call; i = inactive; ? = inconclusive; nt = no result given; ! = not confirmed by another sample; [ ] = dose if it differs, or a comment. Rows were chosen to be rich in hits. Some 2.8% of all compounds tested hit in one or more screens of this group. Unless noted, the call rests on the fitted dose curve; in most records, active means well fitted curve in the direction sought with a large enough effect; inconclusive means small, poorly fitted or top-dose-only effect, or another doubt; inactive means no such curve, though single readings can be large; an effect the other way counts as inactive or inconclusive.

SMILES	HEK293 viab	SNCA expr inhib	KDM5B inhibitor	IP6K1 inh	IP6K1 inh cnf
Fc1ccc(-c2ccc3ncc(Nc4ccc5c(c4)OCO5)n3n2)cc1	-24.9%[87.6 µM]	3.4%[87.6 µM]	i	-35.0*	?
Cn1cnc2c(F)c(Nc3ccc(Br)cc3Cl)c(C(=O)NOCCO)cc21	12.4%	12.6%	nt	15.1	-12.7%
CN(C)C[C@@H]1CN(c2ccncn2)C[C@H]1NC(=O)c1ccc2c(c1)OCO2	-15.0%	-19.3%	?	-8.8	nt
O=C(Nc1ccc(I)cc1)c1cc(-c2ccc[nH]2)n[nH]1	-8.9%	75.0%	i	-9.5	?
CN(CC(=O)Nc1c(Cl)cccc1Cl)C(=O)CCc1ncc(-c2ccccc2F)o1	nt	nt	i	nt	nt
Cc1ccc(-n2ncc(C(=O)Nc3ccc4c(c3)OCO4)c2C2CCN(C(=O)OC(C)(C)C)CC2)cc1	-39.7%	-16.8%	?	21.4	nt
COC[C@H]1C[C@@H](N(C)C)[C@H](O)[C@@H]1O	4.3%[87.6 µM]	18.2%[87.6 µM]	i	-25.4*	?
COc1ccc(NC(=O)c2ccc3c(SCC(=O)O)c4c(nc3c2)CCCC4)c(OC)c1	-5.4%	-20.5%	?	-25.7*	5.8%
CCOC(=O)c1cnc2cc(Cl)c(OC)cc2c1Nc1ccc(Br)cc1C	-0.9%	-12.8%	?	1.1	nt
c1cnc2nc(-c3c[nH]c4ncccc34)[nH]c2c1	-28.8%[87.6 µM]	55.0%[87.6 µM]	?	-43.7*!	?
Cc1ccc(CC(=O)NCc2nc(-c3ccccc3)no2)cc1	10.5%	13.8%	i	-26.6*	-14.7%
Cc1ccc2c(c1)N(C(=O)N1CCC(C(=O)NCc3cccc(Br)c3)CC1)CCO2	-8.0%	-36.0%	i	-102.2*	-11.7%
Brc1ccc2nc(SCCOc3ccccc3)[nH]c2c1	8.6%	78.1%	i	-32.4*	?
CCCCCCCCOc1ccccc1C(=O)Nc1ccc(C(=O)OCC[N+](C)(CC)CC)cc1	?	8.9%[25.6 µM]	nt	-37.3*	?
COc1ccc(NC(=O)c2sc3nc[nH]c(=O)c3c2C)cc1Cl	-17.9%	56.2%	?	-1.0	nt
COC(=O)c1ccc(CNC(=O)c2cc3c(C)nn(C)c3s2)cc1	nt	nt	i	nt	nt
O=C(NC1CCCCC1)C1CC(=O)N(c2n[nH]c3ccccc23)C1 (configuration not stated)	1.9%	26.1%	i	7.8	nt
COc1ccc(NC(=O)C2(C)CCc3cnc(N4CCOCC4)nc32)cc1 (configuration not stated)	17.1%[87.6 µM]	-10.4%[87.6 µM]	39.8µM*	16.1	nt
N#Cc1ccc2ncnc(NCCc3ccccc3)c2c1	-4.3%	nt	nt	-45.0*	10.3µM*
COCCn1c(=O)cnc2cnc(N3CCOCC3)nc21	?	-7.9%	nt	nt	nt
CNC(=O)c1cc(-c2ccc(CO)cc2)cc2c1OCCN2Cc1cccnc1	6.3%[87.6 µM]	3.0%[87.6 µM]	28.2µM*	-26.5*	21.9%
CNC(=O)c1cccc(-c2cnc3[nH]cc(CC(=O)Nc4ccccc4Cl)c3c2)c1	?	56.5%[87.6 µM]	i	-26.4*	?
NC(=O)CSc1oc(-c2ccco2)nc1S(=O)(=O)c1ccc(Br)cc1	5.8%	-15.5%	?	-33.0*	?
Cc1ccc(Cn2c(Cc3ccccc3)nc3ccccc32)cc1	3.4%	-22.3%	i	-27.0*	-18.2%
CCN(C(=O)CSc1nc(-c2ccccc2)no1)c1cccc(C)c1	?	?	i	-43.6*	30.6%
CCCc1noc(-c2cccn3c(CNC(=O)c4ccc(Cl)cc4)nnc23)n1	-11.0%	1.4%	?	11.9	nt
CCc1ccccc1NC(=O)c1ccc2nc(C(C)C)oc2c1	3.4%	-20.7%	i	-36.1*	-3.4%
O=C(Nc1cccc(OC(F)(F)F)c1)c1cc(-c2ccc[nH]2)n[nH]1	-4.7%	-24.5%	i	6.2	?
c1cc2nc(-c3ccsc3)[nH]c2cn1	1.8%[87.6 µM]	21.5%[87.6 µM]	?	2.8	nt
C[C@@H]1CN(C(=O)c2cnc3c(O)cccn3c2=O)CC[C@@]1(O)C1CCC1	17.2%	17.6%	31.6µM*	-28.3*	-11.0%
